Source: the OligoGym collection

Molecular target: ALAD
Assay: pooled miR-30 sensor sort-seq; sequence = guide strand
Conditions: shRNA
Note: reference of the scale not given here.

Sequence	sensor-assay potency score (higher = more potent)
AAATTTGGCACTGTAGCTCATC	-0.696
AAGCTGGGCTTGACTTAGCTGC	-1.16
ATGATGTCAGCACCTGCTCTGC	-1.4
TTGACTTAGCTGCATCCCGGAA	-1.25
TATGTCATCAGGAACATCCGTG	0.268
TGATAGGCTGTATGTCATCAGG	-1.65
TAGTGGGTGGAAGTAGCCGCTG	-1.31
ATGTCATCAGGAACATCCGTGA	-0.798
TTTAAAGTTCTAGTTCTTGGGC	-0.0518
ATGTCAGCACCTGCTCTGCGGA	-1.76
TGATGATGATGTCAGCACCTGC	-1.54
TAGGTGATGATGATGTCAGCAC	0.277
ACATCCGTGACAAAGATGGGGT	0.0537

Molecular target: ALDH1A1
Assay: as above
Conditions: shRNA

Sequence	sensor-assay potency score (higher = more potent)
TTGAATCTTCAAATCGGTGAGT	0.0111
TAACATTAGAGAACACTGTGGG	0.962
TGATTTGCTGCACTGGTCCAAA	-0.586
TATATTAGTGACTGTAAGGAGA	-0.658
TATTGTTCCTTGTCAATCTGAG	0.207
TTAGAGAACACTGTGGGCTGGA	0.618
TTCATTGACTCCATTGTCGCCA	0.315
TTAAAATCTACTATATTAGTGA	0.534
TACTTTGTCTATATCCATGTGA	0.349
TTATCTCCTTCTTCTACCTGGC	-0.0648
AATACTAATATGATTTAGCTTA	-0.152
TTAAAGACAGGAAATTTCTTGC	-0.236
TGTCTTTGGTAAACACTCCTGC	0.136
TAGCGCAATGTTTTGATGCAGC	-0.601
TTAGCTATTGAAGAGCTTCTCT	0.445
TAATTCTTTCAGAAGAAGCTAC	-0.0936
ATATTGTTCCTTGTCAATCTGA	0.00946
TAGAAAGTATTGTTTGCTCTTT	-0.662
AAATTCAACAGCATTGTCCAAG	-0.656
TAGCAATTCACCCACACTGTTC	-1.07
TGTAACATTAGAGAACACTGTG	0.545
TGCCTTGTCAACATCCTCCTTA	0.465
TTGGTAAACACTCCTGCTGATA	-1.11

Molecular target: ALDH1A3
Assay: as above
Conditions: shRNA

Sequence	sensor-assay potency score (higher = more potent)
TTGAAGGGTTACATGTAGCAAA	-0.786
TTCTTCGATACTTTTGAACTTC	0.188
TTTCCTGACATTTTAAAGCCAC	-0.397
TTTTGAACTTCAGTATTGGTTG	-0.527
